Sampled rows, rich in hits. Any-hit rate of the full collection: about 3.8%.
Wnt bcat act = Wnt/beta-catenin pathway activators, primary screen, cell-based, plate reader, single point; Wnt/beta-catenin reporter cell assay, activator; activation, % at 9.35 µM; actives 1.2% (n = 300,000); in the data active = activation above about 30%, passing the limit was not always enough
HSF1 activator = HSF-1 activators, primary screen, NIH3T3-HGL cells, MG132 stress, luminescence, single point; NIH3T3-HGL HSF-1 luciferase reporter, 8 h; 100% = twice DMSO control signal; activation, % at 9 µM; actives 1.7% (n = 300,000);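 active = mean replicate activation of at least 50% with a set share of replicates each reaching 50%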
HSF1 inh = HSF1 inhibitors in luciferase reporter cells, primary screen, cell-based, NIH3T3, luminescence; NIH3T3-HGL HSE-luciferase, MG132-induced, luminescence 8 h; stronger effect = lower value; activity change, negative = inhibition, % at 7.5 µM (by protocol); actives 0.77% (n = 300,000); AID 2098, 2009;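 active = more than half of replicate wells show activity change below -50%, luminescence cut by over half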;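 also: luciferase reports HSF-1 transcriptional activity via heat shock element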
MITF TRPM1 HTS = activators of MITF-driven TRPM1 promoter reporter, primary screen, cell-based, SK-MEL-5, luciferase, single point; activation, % at 12.5 µM; SK-MEL-5 TRPM1-promoter luciferase, 24 h; % of positive control, neutral wells = 0; actives 0.75% (n = 300,000); AID 588334, 2011;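 active = mean activation of at least 80% with every replicate also reaching 80%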
esBAF inh = Bmi1 luciferase reporter increase in mESCs, primary screen, esBAF inhibitor project, mouse ES cells, Bmi1 luciferase knock-in, single point. 24 h; 100% = twice the neutral-well signal. reporter increase, % at 12.5 µM. actives 2% (n = 350,000); in the data active = activation above about 40%;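 also: a rise in the Bmi1 reporter signal indicates esBAF inhibition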
Large screens that a line does not name were inactive.

Clc1ccc(C2=NNC(=NCc3ccccc3)SC2)cc1	none (no result: esBAF inh)
Cc1cccn2c(=O)c3cc(S(=O)(=O)c4ccc(F)cc4)c(=N)n(Cc4ccco4)c3nc12	HSF1 activator 98
CCCNC(=O)Nc1ccc2c(c1)C(=O)N(C)[C@H]1CC[C@@H](CC(=O)NCc3ccccc3)O[C@@H]1CO2	none (no result: Wnt bcat act, HSF1 activator, HSF1 inh, MITF TRPM1 HTS)
COc1ccc2nc(SCC(=O)c3ccco3)[nH]c2c1	Wnt bcat act 33, MITF TRPM1 HTS 95
CNC[C@H]1OCCCC[C@H](C)Oc2ccc(NS(=O)(=O)c3ccc(OC)cc3)cc2C(=O)N([C@H](C)CO)C[C@@H]1C	none (no result: Wnt bcat act, HSF1 activator, HSF1 inh, MITF TRPM1 HTS)
COc1ccc(CCNC(=O)c2coc3ccccc3c2=O)cc1OC	HSF1 activator inconclusive
O=C(Nc1ccccc1)C(=O)c1c[nH]c2ccccc12	Wnt bcat act inconclusive, HSF1 activator 68 (no result: MITF TRPM1 HTS)
CC(C)c1ccc2c(c1)[C@H]1OCC[C@H]1[C@@H](c1cccs1)N2	HSF1 activator 122.0 (no result: Wnt bcat act, esBAF inh)
NS(=O)(=O)c1ccc(NC(=O)c2ccc(OCC3CCCO3)cc2)cc1 (stereo not drawn)	none (no result: HSF1 activator, HSF1 inh)
COC(=O)c1ccc2nc(Nc3nc4ccc(F)cc4s3)sc2c1	HSF1 inh -89
Cc1ccc(C(=O)NNC(=S)NC(=O)c2ccccc2)cc1	none (no result: esBAF inh)
CN(CCOc1ccccc1)C(=O)c1ccc2c(c1)OCO2	esBAF inh 43.3 (no result: HSF1 activator, HSF1 inh)
CC(=O)c1cccc(NC(=O)c2sc3nc4n(c(=O)c3c2C)CCCC4)c1	esBAF inh 49
O=C(Oc1ccc(-c2cn3c(n2)SCC3)cc1)c1ccccc1	none (no result: Wnt bcat act)
C[C@H]1CN([C@@H](C)CO)C(=O)c2cc(NC(=O)Nc3ccc4c(c3)OCO4)ccc2O[C@H]1CN(C)S(=O)(=O)c1ccccc1	none (no result: Wnt bcat act, HSF1 activator, HSF1 inh, MITF TRPM1 HTS)
Cc1cc(F)c(F)c(C(=O)N2CCN(C)CC2)c1Cl	none
O=C(Nc1ccc(N2CCN(C(=O)c3ccco3)CC2)cc1)c1ccc([N+](=O)[O-])cc1Cl	none
COc1cc(/C=N/NS(=O)(=O)c2ccc3ccccc3c2)ccc1OCc1ccc(C(=O)O)cc1	HSF1 inh -74
COc1ccc(NC(=O)Cn2nnc(C(=O)NCc3cccs3)c2N)cc1	none (no result: esBAF inh)
COc1cccc(/C=N/Nc2ccc([N+](=O)[O-])cn2)c1O	HSF1 activator 96
COc1ccc2oc(C(=O)OCC(=O)N3C(C)CCCC3C)c(C)c2c1 (stereo not drawn)	none
Cc1ccc(-n2c(C)nn(CCOc3ccccc3)c2=O)cc1	esBAF inh 45
Cc1cccc(NC(=O)CSc2nnc(-c3ccco3)c(-c3ccco3)n2)c1	none (no result: HSF1 activator, HSF1 inh)
COc1ccccc1-c1ccc2c(c1)[C@H]1[C@H](CCN1C(=O)C1CCOCC1)[C@H](CO)N2	none (no result: Wnt bcat act, HSF1 activator, HSF1 inh, MITF TRPM1 HTS)
Cc1c(C(=O)OCC(=O)N2C(C)CCCC2C)oc2ccccc12 (stereo not drawn)	esBAF inh 76
CCNC(=O)Nc1ccc2c(c1)C(=O)N(C)[C@H]1CC[C@@H](CC(=O)NCc3cccc(F)c3)O[C@@H]1CO2	none (no result: Wnt bcat act, HSF1 activator, HSF1 inh, MITF TRPM1 HTS)
CCOC(=O)CSc1nc2cc(OCC)ccc2cc1C#N	esBAF inh 62 (no result: Wnt bcat act, MITF TRPM1 HTS)
Cc1c(NC(=O)c2cc(-c3ccc(Cl)c(Cl)c3)on2)c(=O)n(-c2ccccc2)n1C	none
O=C(NCCS(=O)(=O)NCCc1ccccc1)c1ccc2c(c1)OCO2	MITF TRPM1 HTS 108 (no result: esBAF inh)
Cc1cc(C(=O)COC(=O)c2ccccc2Br)c(C)n1CC1CCCO1 (stereo not drawn)	HSF1 inh -91 (no result: esBAF inh)
CN(Cc1nc(-c2ccccc2)no1)C(=O)c1ccc2c(c1)OCO2	HSF1 inh -59.3
Fc1ccc(F)c(C2=NNC(=Nc3ccccc3F)SC2)c1	HSF1 activator 81 (no result: esBAF inh)
CCOC(=O)c1c(C)n(C)c2ccc(O)c(CN3CCN(C)CC3)c12	HSF1 activator 55.6 (no result: Wnt bcat act)
O=C(Nc1nccs1)c1ccc(CSc2ccccc2)o1	Wnt bcat act 38.1, HSF1 activator 63.4, MITF TRPM1 HTS inconclusive
COc1ccc2nc(SCC(=O)NC(C)(C)C)[nH]c2c1	none (no result: Wnt bcat act)

Screens: PubChem, Broad Institute
